Consider 8 compounds from PubChem BioAssay (NCI).

SMILES strings stand for the structures. This is part of a sample that, as a whole, favours compounds with a hit. Of some 83,000 tested, about 20% had one in any assay.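 Results are percent growth after 48 hours of single-concentration exposure. 100 means growth as in untreated cells, lower positive values show inhibition; negative values down to -100 show cell death.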 A number with no mark means an inactive call. Activity calls are given as the source filed them. The calls were made as follows: active = growth percent below 10; inactive = the rest.

Among the test systems are HCT-15 colon; HT29 colon; SNB-75 CNS; SNB-19 CNS; U251 CNS; PC-3 prostate; SK-MEL-5 melanoma; UACC-62 melanoma; LOX IMVI melanoma; SK-MEL-28 melanoma; SK-MEL-2 melanoma; EKVX NSCLC; SN12C renal; UO-31 renal; TK-10 renal; ACHN renal; CAKI-1 renal; A498 renal; CCRF-CEM leukemia; MOLT-4 leukemia.
Holding throughout (assay): NCI-60 one-dose screen, 48 h (100 = growth as untreated, 0 = no growth, -100 = all killed)
Settings in all cases: 10 µM unless noted

In the case of `COc1ccc(/C=C/c2n[nH]c3ccc(N4CCOC4=O)cc23)cc1`, the growth in the test on HCT-15 colon is 10.1%; with HT29 colon, -18.6% (active); in the test with SNB-75 CNS, -11.1% (active); in the test with SNB-19 CNS, 18.2%; in the test on U251 CNS it was 15.9%; with PC-3 prostate, 18.5%. In addition, the growth is 11.7% in the test with SK-MEL-5 melanoma; 16.5% in the test with UACC-62 melanoma; 1.88% (active) in the test on LOX IMVI melanoma; 33.5% with SK-MEL-28 melanoma; 11.7% with SK-MEL-2 melanoma; 8.71% (active) in the test with EKVX NSCLC. In addition, the growth in the test with SN12C renal was 24%; with UO-31 renal, -45.7% (active); in the test on TK-10 renal, -9.71% (active); with ACHN renal, 6.86% (active); in the test with CAKI-1 renal it was 4.59% (active); in the test with A498 renal, -19.6% (active). Further, the growth in the test on CCRF-CEM leukemia was -17% (active); with MOLT-4 leukemia it was 4.38% (active).

As for `COc1ccc(C(O)c2cc3c(N)c(C(=O)Nc4ccccc4)sc3nc2C)cc1` (stereo not given), the growth in the test on HCT-15 colon is 9.94% (active); with HT29 colon it was -22% (active); with SNB-75 CNS it was -7.27% (active); in the test on SNB-19 CNS, 24.6%; in the test with U251 CNS, 5.4% (active); in the test on PC-3 prostate, 17.4%. The growth in the test with SK-MEL-5 melanoma is -31.9% (active); in the test with UACC-62 melanoma, 19.6%; with LOX IMVI melanoma, 34.6%; with SK-MEL-28 melanoma, 68.1%; in the test with SK-MEL-2 melanoma, 9.47% (active); in the test on EKVX NSCLC it was 26%. Also, the growth was 21.5% in the test with SN12C renal; 19.1% in the test on UO-31 renal; 44.2% in the test on TK-10 renal; 25.7% in the test on ACHN renal; 15.1% in the test on CAKI-1 renal; -20.8% (active) in the test on A498 renal. Moreover, the growth in the test with CCRF-CEM leukemia was 4.7% (active); with MOLT-4 leukemia it was 11.4%.

For the compound `C#Cc1cccc(NC(=O)Nc2ccc(NC(=O)CCl)cc2)c1`, the growth in the test on HCT-15 colon was -63.1% [8.25 µM] (active); in the test on HT29 colon it was -69.5% [8.25 µM] (active); in the test with SNB-75 CNS, -27.9% [8.25 µM] (active); in the test with SNB-19 CNS, 32.4% [8.25 µM]; in the test on U251 CNS it was -72% [8.25 µM] (active); in the test with PC-3 prostate it was 8.79% [8.25 µM] (active). Further, the growth is -73.9% [8.25 µM] (active) in the test with SK-MEL-5 melanoma; -44.3% [8.25 µM] (active) with UACC-62 melanoma; -74.9% [8.25 µM] (active) in the test on LOX IMVI melanoma; 67.6% [8.25 µM] in the test with SK-MEL-28 melanoma; -25% [8.25 µM] (active) in the test with SK-MEL-2 melanoma; 88.3% [8.25 µM] in the test with EKVX NSCLC. The growth was -9.22% [8.25 µM] (active) in the test with SN12C renal; -97.4% [8.25 µM] (active) with UO-31 renal; -71.4% [8.25 µM] (active) with TK-10 renal; -99.5% [8.25 µM] (active) in the test with ACHN renal; 9.01% [8.25 µM] (active) in the test with CAKI-1 renal; 76.4% [8.25 µM] in the test on A498 renal. Besides, the growth is -29.8% [8.25 µM] (active) in the test with CCRF-CEM leukemia and -9.78% [8.25 µM] (active) in the test on MOLT-4 leukemia.

Take `O=C(Nc1nc2ccc(C(=O)N3CCN(c4ccc(Cl)c(Cl)c4)CC3)cc2s1)c1ccc(NCCc2ccccc2)c([N+](=O)[O-])c1`: the growth in the test with HCT-15 colon was 98.3%; in the test on HT29 colon it was 100%; with SNB-75 CNS, 98.1%; with SNB-19 CNS it was 100%; in the test on U251 CNS, 102%; with PC-3 prostate it was 92.4%. In addition, the growth in the test on SK-MEL-5 melanoma was 87.9%; in the test on UACC-62 melanoma, 78.1%; in the test with LOX IMVI melanoma, 98.3%; with SK-MEL-28 melanoma it was 105%; in the test with SK-MEL-2 melanoma it was 104%; with EKVX NSCLC it was 95.3%. Also, the growth was 93.3% in the test with SN12C renal; 60.7% in the test on UO-31 renal; 113% in the test on TK-10 renal; 101% in the test on ACHN renal; 87% in the test on CAKI-1 renal; 79.4% with A498 renal. The growth is 93.6% with CCRF-CEM leukemia and 95.7% with MOLT-4 leukemia.

Take `O=C(O)CCCCCCCCCCCCCCC(=O)O`: the growth is 104% with HCT-15 colon; 104% in the test on HT29 colon; 88.2% with SNB-75 CNS; 99.1% with SNB-19 CNS; 93.7% in the test with U251 CNS; 92.6% with PC-3 prostate. Moreover, the growth was 103% with SK-MEL-5 melanoma; 95.1% in the test with UACC-62 melanoma; 98.6% in the test on LOX IMVI melanoma; 106% in the test on SK-MEL-28 melanoma; 103% in the test on SK-MEL-2 melanoma; 106% in the test with EKVX NSCLC. Also, the growth was 93.8% in the test with SN12C renal; 99.8% in the test with UO-31 renal; 90.4% in the test with TK-10 renal; 107% in the test with ACHN renal; 103% with CAKI-1 renal; 76.9% with A498 renal. Moreover, the growth with CCRF-CEM leukemia was 96.1%; in the test on MOLT-4 leukemia it was 103%.

As to `COC(=O)Nc1ccc(NC(=O)OC)cc1`, the growth in the test on HCT-15 colon was 108%; in the test with HT29 colon it was 98.4%; with SNB-75 CNS, 80%; in the test with SNB-19 CNS, 103%; in the test with U251 CNS it was 99.1%; with PC-3 prostate, 77.7%. The growth with SK-MEL-5 melanoma was 99.1%; in the test on UACC-62 melanoma, 103%; with LOX IMVI melanoma it was 99%; in the test on SK-MEL-28 melanoma, 116%; in the test on SK-MEL-2 melanoma, 88.5%; in the test on EKVX NSCLC, 103%. For the same compound, the growth in the test with SN12C renal was 104%; with UO-31 renal it was 87.6%; in the test with TK-10 renal, 94.4%; in the test with ACHN renal it was 115%; in the test on CAKI-1 renal it was 93.4%; in the test with A498 renal, 97.2%. The growth in the test on CCRF-CEM leukemia was 68.1%; in the test on MOLT-4 leukemia it was 100%.

As to `Clc1nc(Cl)c2ncn(CCOCCn3cnc4c(Cl)nc(Cl)nc43)c2n1`, the growth in the test with HCT-15 colon was -78.7% (active); in the test on HT29 colon, -60.5% (active); in the test on SNB-75 CNS it was -92.3% (active); in the test on SNB-19 CNS it was -89.3% (active); in the test with U251 CNS it was -72.3% (active); in the test on PC-3 prostate it was -93.4% (active). The growth in the test with SK-MEL-5 melanoma was -91.5% (active); with UACC-62 melanoma, -95.9% (active); in the test with LOX IMVI melanoma it was -83.2% (active); in the test with SK-MEL-28 melanoma, -95.7% (active); in the test with SK-MEL-2 melanoma, -76.8% (active); in the test with EKVX NSCLC, -91.1% (active). Besides, the growth was -83.6% (active) in the test on SN12C renal; -95.4% (active) in the test on UO-31 renal; -86% (active) in the test with TK-10 renal; -89.1% (active) in the test with ACHN renal; -94.6% (active) in the test with CAKI-1 renal; -92.4% (active) in the test with A498 renal. Further, the values for the growth in the test on CCRF-CEM leukemia and in the test on MOLT-4 leukemia were -45.2% (active) and -68.9% (active), respectively.

Regarding `Cc1cc(NC(=O)c2cnc(N3CCN(CCOCCOCCOCCOCCC(=O)N[C@H](C(=O)N4C[C@H](O)C[C@H]4C(=O)N[C@@H](C)c4ccc(-c5scnc5C)cc4)C(C)(C)C)CC3)cn2)c2ncccc2c1`, the growth in the test on HCT-15 colon is 60.5%; in the test with HT29 colon it was 5.72% (active); with SNB-75 CNS, 6.69% (active); with SNB-19 CNS, 27.7%; in the test on U251 CNS, 4.36% (active); in the test on PC-3 prostate, 1.95% (active). For the same compound, the growth in the test with SK-MEL-5 melanoma is -41.1% (active); in the test on UACC-62 melanoma, -57.1% (active); with LOX IMVI melanoma, -85.8% (active); in the test with SK-MEL-28 melanoma, -75.1% (active); with SK-MEL-2 melanoma it was -17.8% (active); in the test with EKVX NSCLC, 60%. Also, the growth in the test on SN12C renal is -2.01% (active); with UO-31 renal, 75.8%; with TK-10 renal, 69.3%; in the test with ACHN renal, 37.9%; in the test on CAKI-1 renal, 42.9%; in the test on A498 renal it was 78.6%. Moreover, the results for the growth in the test on CCRF-CEM leukemia and with MOLT-4 leukemia were -1.88% (active) and 1.53% (active), respectively.
